Results taken from PubChem BioAssay (Tox21).
Several values for one entry are separate records, joined by “and”; a condition that tells them apart may be missing. Equal entries are not always repeated. Results filed as inconclusive are left out. Entries that show only a call come without a potency. The source holds several records for some structures; these can differ, active in one and inactive in another. Activity calls are given as the source filed them. Unless noted, the call rests on the fitted dose curve; in most records, active means well fitted curve in the direction sought with a large enough effect in the repeat runs; inconclusive means weak or mixed curves; inactive means no such curve, though single readings can be large; an effect the other way counts as inactive or inconclusive.

Key:
[1] = qHTS assay to identify small molecule agonists of the hypoxia (HIF-1) signaling pathway (AID 1224846; active means well fitted activation curve with a large enough effect in the signal ratio in the repeat runs, not every such curve was filed as active; the % refers to the signal ratio)
Outline: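 Agonist mode reporter screen. ME-180 cells stably expressing bla under HRE control received test compounds in DMSO for 17 hrs (37C, 5% CO2), and beta-lactamase activity was then detected with the CCF4-AM FRET substrate.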

[2] = qHTS assay to identify small molecule agonists of H2AX - cell viability counter screen (AID 1224847; calls by dose curve; further: nearly all actives have a fitted effect of over 30% in size; further: potency means the concentration at half of the fitted maximal effect)
Outline: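 Viability of CHO-K1 (wild type) cells after 3 hr compound exposure was measured by CellTiter-Glo luminescence.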

[3] = qHTS assay to identify small molecule antagonists of the estrogen related receptor (ERR) signaling pathway from Tox21 library (AID 1224848); further: nearly all actives have a fitted effect of over 50% in size
Outline: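 ERR cell line, 2,000 cells/well. 6 h settle, then compound (DMSO) added; 18 h at 37 C; ONE-Glo luminescence after 30 min RT.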

[4] = qHTS assay to identify small molecule agonists of the estrogen related receptor (ERR) signaling pathway from Tox21 library (AID 1224849; calls by dose curve; further: nearly all actives have a fitted effect of over 15% in size); conditions: ERR reporter cell line, ONE-Glo luciferase, 18 h
Outline: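 Quantitative HTS in agonist format: NTP ERR cell line, compounds transferred in DMSO after 6 h plating, 18 h incubation at 37 C, ONE-Glo luminescence endpoint.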

[5] = qHTS RealTime-Glo MT Cell Viability Assay in HepG2 cells - 24 hour (AID 1224867); further: nearly all actives have a fitted effect of over 50% in size
Outline: (§1)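 Luminescence read-out: viable HepG2 cells reduce a prosubstrate to a NanoLuc substrate, giving a signal proportional to live cell number. Reads taken at 0, 8, 16, 24, 32 and 40 h of compound exposure at 37 C.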

[6] = A CellTox Green Cytotoxicity Assay to monitor cytotoxicity in HEK293 cells - 0 hour (AID 1224869); further: nearly all actives have a fitted effect of over 50% in size
Outline: (§2)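 Dead-cell fluorescence measured kinetically: asymmetric cyanine dye, HEK293, 600 cells/well, 5 h settle, 23 nL cpd/DMSO, 37 C, reads 0–40 h every 8 h.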

[7] = A CellTox Green Cytotoxicity Assay to monitor cytotoxicity in HEK293 cells - 40 hour (AID 1224871); further: nearly all actives have a fitted effect of over 45% in size; further: potency means the concentration at half of the fitted maximal effect
Outline: as §2

[8] = qHTS RealTime-Glo MT Cell Viability Assay in HEK293 cells - 16 hour (AID 1224872); further: nearly all actives have a fitted effect of over 50% in size; further: potency means the concentration at half of the fitted maximal effect
Outline: (§3)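 Nonlytic real-time viability readout: viable cells convert prosubstrate to NanoLuc substrate, giving luminescence proportional to live cell number. HEK293, 600 cells/well, compound added after 5 h, continuous culture at 37 C.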

[9] = qHTS RealTime-Glo MT Cell Viability Assay in HepG2 cells - 8 hour (AID 1224873); further: nearly all actives have a fitted effect of over 55% in size
Outline: (§4)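 Real-time viability: cells seeded at 600 per well together with NanoLuc and cell-permeant prosubstrate, compounds added after 5 h incubation. Luminescence tracked at 0, 8, 16, 24, 32 and 40 h of exposure.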

[10] = A CellTox Green Cytotoxicity Assay to monitor cytotoxicity in HEK293 cells - 24 hour (AID 1224875); further: nearly all actives have a fitted effect of over 45% in size
Outline: as §2

[11] = A CellTox Green Cytotoxicity Assay to monitor cytotoxicity in HepG2 cells - 16 hour (AID 1224876); further: nearly all actives have a fitted effect of over 45% in size; further: potency means the concentration at half of the fitted maximal effect
Outline: (§5)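 First, HepG2 cells (600/well) mixed with reagent were plated; second, after 5 h at 37 C they received compounds via pintool; third, fluorescence was measured at 0 h through 40 h at 8 h intervals.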

[12] = qHTS RealTime-Glo MT Cell Viability Assay in HepG2 cells - 32 hour (AID 1224877); further: nearly all actives have a fitted effect of over 55% in size
Outline: as §1

[13] = A CellTox Green Cytotoxicity Assay to monitor cytotoxicity in HepG2 cells - 24 hour (AID 1224878); further: nearly all actives have a fitted effect of over 45% in size; further: potency means the concentration at half of the fitted maximal effect
Outline: as §5

[14] = A CellTox Green Cytotoxicity Assay to monitor cytotoxicity in HepG2 cells - 40 hour (AID 1224879); further: nearly all actives have a fitted effect of over 40% in size; further: potency means the concentration at half of the fitted maximal effect
Outline: as §5

[15] = qHTS RealTime-Glo MT Cell Viability Assay in HEK293 cells - 0 hour (AID 1224880)
Outline: (§6)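 600 HEK293 cells per well, dispensed already mixed with RealTime-Glo MT reagents. Compound dosing came 5 h later. The same wells were read for luminescence at 0, 8, 16, 24, 32 and 40 h of exposure at 37 C.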

[16] = qHTS assay to identify small molecule agonists of H2AX (AID 1224845; active means well fitted activation curve with a large enough effect in the signal ratio in the repeat runs, not every such curve was filed as active; the % refers to the signal ratio)
Outline: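 Phospho-H2AX Ser139 measured by HTRF (ex 320 nm; em 665 and 620 nm) after 24 hr antibody incubation. Compounds, 15 concentrations, 0.76% DMSO, were applied to CHO-K1 cells for 3hr at 37C before lysis.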

[17] = qHTS RealTime-Glo MT Cell Viability Assay in HepG2 cells - 40 hour (AID 1224870); further: nearly all actives have a fitted effect of over 50% in size
Outline: as §4

[18] = A CellTox Green Cytotoxicity Assay to monitor cytotoxicity in HEK293 cells - 32 hour (AID 1224881); further: nearly all actives have a fitted effect of over 40% in size
Outline: as §2

[19] = qHTS RealTime-Glo MT Cell Viability Assay in HEK293 cells - 32 hour (AID 1224868); further: nearly all actives have a fitted effect of over 50% in size; further: potency means the concentration at half of the fitted maximal effect
Outline: as §3

[20] = qHTS RealTime-Glo MT Cell Viability Assay in HEK293 cells - 40 hour (AID 1224874); conditions: RealTime-Glo luminescence; max response: stronger effect = lower value; further: nearly all actives have a fitted effect of over 50% in size
Outline: as §6

SMILES: Clc1ccc(C(Cl)(Cl)Cl)cc1
- outcome [1]: inactive
- Potency [2]: inactive
- Potency [3]: inactive
- activity change, positive = activation ([4]; at 92.4 µM (top of the series)): -5.48% (inactive) and 0.497% (inactive)
- Potency [5]: inactive
- Potency [6]: inactive
- Potency [7]: inactive
- Potency [8]: inactive
- Potency [9]: inactive
- Potency [10]: inactive
- Potency [11]: inactive
- Potency [12]: inactive
- Potency [13]: inactive
- Potency [14]: inactive
- Potency [15]: inactive

SMILES: ClC(Cl)=C(Cl)C(Cl)=C(Cl)Cl
- Potency [16]: inactive
- outcome [1]: inactive
- Potency [2]: inactive
- Potency [5]: inactive
- Potency [6]: inactive
- Potency [17]: inactive
- Potency [7]: inactive
- Potency [8]: inactive
- Potency [9]: inactive
- Potency [10]: inactive
- Potency [11]: inactive
- Potency [12]: inactive
- Potency [13]: inactive
- Potency [14]: inactive
- Potency [15]: inactive
- Potency [18]: inactive

SMILES: O=C(O)c1nn(Cc2ccc(Cl)cc2Cl)c2ccccc12
- outcome [1]: inactive
- Potency [2]: inactive
- Potency [3]: inactive
- activity change, positive = activation ([4]; at 42.5 µM (top of the series)): -5.39% (inactive)
- activity change, positive = activation ([4]; at 92.4 µM (top of the series)): -48% (inactive)
- Potency [5]: inactive
- Potency [19]: inactive
- Potency [6]: inactive
- Potency [17]: inactive
- Potency [7]: inactive
- Potency [8]: inactive
- Potency [9]: inactive
- max response [20]: -3.1% (inactive) and 1.84% (inactive)
- Potency [10]: inactive
- Potency [11]: inactive and 95.2 nM (active)
- Potency [12]: inactive
- Potency [13]: inactive and 107 nM (active)
- Potency [14]: inactive and 95.2 nM (active)
- Potency [15]: inactive
- Potency [18]: inactive

SMILES: Nc1ncn[nH]1
- Potency [16]: inactive
- outcome [1]: inactive
- Potency [2]: inactive
- Potency [5]: inactive
- Potency [6]: inactive
- Potency [17]: inactive
- Potency [7]: inactive
- Potency [8]: inactive
- Potency [9]: inactive
- Potency [10]: inactive
- Potency [11]: inactive
- Potency [12]: inactive
- Potency [13]: inactive
- Potency [14]: inactive
- Potency [15]: inactive
- Potency [18]: inactive

SMILES: C[N+](C)(C)CC(=O)[O-]
- Potency [16]: inactive
- Potency [2]: inactive
- Potency [5]: inactive
- Potency [6]: inactive
- Potency [17]: inactive
- Potency [7]: inactive
- Potency [8]: inactive
- Potency [9]: inactive
- max response [20]: 3.4% (inactive) and 10.8% (inactive)
- Potency [10]: inactive
- Potency [11]: inactive
- Potency [12]: inactive
- Potency [13]: inactive
- Potency [14]: inactive
- Potency [15]: inactive
- Potency [18]: inactive

SMILES: O=S(=O)(O)C(F)(F)C(F)(F)C(F)(F)C(F)(F)C(F)(F)C(F)(F)C(F)(F)C(F)(F)F
- outcome [1]: inactive
- Potency [2]: inactive
- Potency [3]: inactive
- activity change, positive = activation ([4]; at 92.4 µM (top of the series)): -7.99% (inactive) and -0.0044% (inactive) and -21.1% (inactive)
- Potency [5]: inactive
- Potency [19]: inactive
- Potency [6]: inactive
- Potency [7]: 33 µM (active) and inactive and 21.9 µM (active)
- Potency [8]: inactive
- Potency [9]: inactive
- Potency [11]: 18.6 µM (active) and inactive
- Potency [13]: 18.6 µM (active) and inactive
- Potency [14]: 16.5 µM (active) and inactive
- Potency [15]: inactive

SMILES: [CH3][Sn]([Cl])([Cl])[Cl]
- outcome [1]: inactive
- Potency [2]: inactive
- Potency [5]: inactive
- Potency [6]: inactive
- Potency [17]: inactive
- Potency [7]: inactive
- Potency [8]: inactive
- Potency [9]: inactive
- max response [20]: 17% (inactive) and 3.42% (inactive)
- Potency [10]: inactive
- Potency [11]: inactive
- Potency [12]: inactive
- Potency [13]: inactive
- Potency [14]: inactive
- Potency [15]: inactive
- Potency [18]: inactive

SMILES: CN(C)c1nc(=O)n(C2CCCCC2)c(=O)n1C
- outcome [1]: inactive
- Potency [2]: inactive
- Potency [5]: inactive
- Potency [6]: inactive
- Potency [7]: inactive
- Potency [8]: inactive
- Potency [9]: inactive
- max response [20]: 6.15% (inactive) and 0.589% (inactive)
- Potency [10]: inactive
- Potency [11]: inactive
- Potency [13]: inactive
- Potency [14]: inactive
- Potency [15]: inactive
- Potency [18]: inactive

SMILES: CCOP(=S)(OCC)SCSC(C)(C)C
- outcome [1]: inactive
- Potency [2]: inactive
- Potency [5]: inactive
- Potency [19]: inactive
- Potency [6]: inactive
- Potency [17]: inactive
- Potency [7]: inactive
- Potency [8]: inactive
- Potency [9]: inactive
- max response [20]: 5.63% (inactive) and -1.38% (inactive)
- Potency [10]: inactive
- Potency [11]: inactive
- Potency [12]: inactive
- Potency [13]: inactive
- Potency [14]: inactive
- Potency [15]: inactive

SMILES: C[N+](C)(C)C
- outcome [1]: inactive
- Potency [2]: inactive
- Potency [5]: inactive
- Potency [6]: inactive
- Potency [17]: inactive
- Potency [7]: inactive
- Potency [8]: inactive
- Potency [9]: inactive
- max response [20]: 4.13% (inactive) and -0.266% (inactive)
- Potency [10]: inactive
- Potency [11]: inactive
- Potency [12]: inactive
- Potency [13]: inactive
- Potency [14]: inactive
- Potency [15]: inactive
- Potency [18]: inactive

SMILES: C[N+](C)(C)CC(=O)O
- Potency [2]: inactive
- Potency [5]: inactive
- Potency [19]: inactive
- Potency [6]: inactive
- Potency [17]: inactive
- Potency [7]: inactive
- Potency [8]: inactive
- Potency [9]: inactive
- Potency [10]: inactive
- Potency [11]: inactive
- Potency [12]: inactive
- Potency [13]: inactive
- Potency [14]: inactive
- Potency [15]: inactive
- Potency [18]: inactive

SMILES: Cc1ccc(N=CN(C)C=Nc2ccc(C)cc2C)c(C)c1
- outcome [1]: inactive
- Potency [2]: 101 µM (active) and inactive
- Potency [5]: inactive
- Potency [19]: 43.8 µM (active) and 43.6 µM (active) and inactive
- Potency [6]: inactive
- Potency [17]: inactive
- Potency [7]: inactive
- Potency [8]: 43.8 µM (active) and 38.9 µM (active) and inactive
- Potency [9]: inactive
- Potency [10]: inactive
- Potency [11]: inactive
- Potency [12]: inactive
- Potency [13]: 43.6 µM (active) and inactive
- Potency [14]: 43.6 µM (active) and inactive
- Potency [15]: inactive
